Screening data from PubChem BioAssay.
Hits are enriched below; roughly 19% of the tested compounds scored in any of these assays.
TDP1 cell noCPT: qHTS for Inhibitors of human tyrosyl-DNA phosphodiesterase 1 (TDP1): qHTS in cells in absence of CPT | DT40 Tdp1-/- hTDP1 cells, no CPT, ATP luminescence, 48 h | Potency, µM (highest dose often 46.2 µM), for inactives: at the top dose activity change, negative = growth inhibition, actives largely listed as inhibitors | actives 15% (n = 420,000) | AID 686978, 2013; also: nearly all actives have a fitted effect of over 55% in size
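Camptothecin absent (DMSO only). Human TDP1-complemented DT40 knockout cells, 400 cells/well, 37 °C for minimum 48 hr; ATP measured via CellTiter-Glo, 30 min dark incubation, luminescence.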
TDP1 cell CPT: growth inhibition of DT40 Tdp1-/-;hTDP1 cells with camptothecin (screen for TDP1 inhibitors). chicken DT40 Tdp1-/-;hTDP1 cells + 20 nM CPT, ATP luminescence, 48 h. Potency, µM (titrated, usually from 46.2 µM), for the others: at the top dose activity change, negative = growth inhibition, hits mostly inhibitors. actives 12% (n = 420,000). AID 686979; also: nearly all actives have a fitted effect of over 55% in size
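Cell growth measured by CellTiter-Glo luminescence after a minimum 48 h, 37 C compound exposure with 20 nM CPT in Tdp1-knockout DT40 cells stably expressing hTDP1, seeded 400/well; qHTS titration format.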
KB-V1 cytotox: kills drug-selected multidrug resistant KB-V1 cells | KB-V1 MDR cells viability, CellTiter-Glo, 72 h | actives 3.4% (n = 400,000) | Potency, µM (titrated, usually from 46.1 µM), actives largely listed as cytotoxic; also: nearly all actives have a fitted effect of over 60% in size
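Luminescent ATP read-out (CellTiter-Glo, 10 min) measures survival of drug-selected KB-V1 MDR cells after 72 h, 37 degrees C compound exposure. Medium: phenol-red-free DMEM, 10% FBS. Values from fitted concentration-response curves.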
KB-3-1 cytotox: KB-3-1 parental cell cytotoxicity | KB-3-1 viability, CellTiter-Glo ATP luminescence, 72 h | Potency, µM (top dose mostly 46.1 µM), most hits filed as cytotoxic | actives 1.4% (n = 400,000) | AID 1347075; also: nearly all actives have a fitted effect of over 60% in size
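KB-3-1 cells, DMEM (no phenol red) + 10% FBS; compound by pin transfer, 72 h, 37 °C. Readout: CellTiter-Glo luminescence after 10 min. Data normalized, curve-fitted.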
HT1080 IDH1KD tx: kills HT-1080 cells with IDH1 knockdown | Potency, µM (highest dose often 46.1 µM), for the others: at the highest dose activity, negative = toxicity, hits mostly cytotoxic | HT-1080 IDH1 knockdown viability, ATP luminescence, 48 h | actives 2% (n = 360,000) | AID 686971;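 also: 0% = DMSO wells and -100% = cell-free medium wells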
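Luminescent ATP read-out (CellTiter-Glo, 10 min at room temperature) after 48 h compound exposure at 37 °C gave viability of IDH1-knockdown HT-1080 cells. Activity was normalised to DMSO and cell-free wells, then fitted as concentration-response curves.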
HT1080NT lethal: kills 2HG-producing HT-1080-NT fibrosarcoma cells | HT-1080-NT fibrosarcoma viability, CellTiter-Glo ATP luminescence, 48 h | Potency, µM (highest dose often 46.1 µM), without a hit: at the highest dose activity, negative = less viability, usual class: cytotoxic | actives 1.6% (n = 360,000) | AID 686970;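 also: NT is the 2HG producing partner of a matched IDH1 knockdown line; 0% = DMSO-treated cells and -100% = media-only wells without cells; nearly all actives have a fitted effect of over 55% in size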
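Fibrosarcoma NT cells, 750 per well in 5% FBS RPMI, were exposed to compound for 48 hours. Viability: CellTiter-Glo luminescence.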
* hit, by the source's call; i = inactive; ? = inconclusive; · = not tested or not shown. Calls follow the shape of the dose curve; as a rule, active = well fitted curve in the direction sought with a large enough effect; inconclusive = small, poorly fitted or top-dose-only effect, or another doubt; inactive = no such curve, though single readings can be large; an effect the other way counts as inactive or inconclusive. Unless noted, % is scaled to controls: 0 for no effect and ±100 for the full control effect; potency is read from the fitted curve at half-maximal effect.

SMILES	TDP1 cell noCPT	TDP1 cell CPT	KB-V1 cytotox	KB-3-1 cytotox	HT1080 IDH1KD tx	HT1080NT lethal
COC(=O)c1ccc(N2C(c3cccc(OC)c3)=Cc3ccc(F)cc3C2c2c(C)[nH]c3ccccc23)cc1 (configuration not stated)	?	23µM*	i	i	?	?
COc1ccc(-c2n[nH]c3c2cnc2cc(OC)c(OC)cc23)cc1	-22%	-14%	i	i	·	·
COc1cc(-c2nnc(NC(=O)CCS(=O)(=O)c3ccccc3)o2)cc(OC)c1OC	15µM*	16µM*	i	i	?	21µM*
Cc1ccc(/C=C/c2onc(C)c2S(=O)(=O)N2CCC(C(=O)N3CCN(C)CC3)CC2)cc1	23µM*	?	i	i	?	?
Cc1cc(-n2c(C)cc(C(=S)N3CCOCC3)c2C)ccc1Br	16µM*	15µM*	8.2µM*	?	-2%	7%
O=C1c2ccccc2C(Nc2ccc3c(c2)OCCO3)N1Cc1ccccc1 (configuration not stated)	16µM*	29µM*	i	i	-17%	-27%
CS(=O)(=O)N1CCN(c2ccc(NC(=S)NC(=O)c3cccs3)cc2)CC1	14%	-9%	i	i	2%	0%
CCOc1ccc(C(=O)Nc2cc(NC(=O)c3ccc(OCC)c(Cl)c3)cc(C(=O)O)c2)cc1Cl	-17%	2.1µM*	i	i	15%	1%
CCNC(=S)Nc1ccc(OCc2nc3ccccc3s2)cc1	23µM*	16µM*	i	i	-11%	-9%
Cc1ccc(Cc2c(-c3ccc(C#N)cc3)nc3c(C)cc(Br)cn23)cc1	?	?	i	i	-1%	-1%
CCOc1nc(NCCC2=CCCCC2)nc(N2CCOCC2)n1	?	?	i	i	-3%	1%
COc1ccc(-n2ccn(CC(=O)Nc3ccccc3C(F)(F)F)c(=O)c2=O)cc1OC	-4%	-10%	·	·	·	·
Cc1ccc2oc(C(=O)NCC(c3ccc(Cl)cc3)N3CCOCC3)c(C)c2c1 (configuration not stated)	10µM*	8.2µM*	i	i	·	·
Cn1c(=O)cc(OCCCC(=O)NCc2ccccn2)c2ccccc21	0%	-13%	i	i	-10%	-3%
CC(=O)C1CCC2C3CC=C4CC(O)CC[C@@]4(C)C3CC[C@]12C (some centres not stated)	-5%	2%	·	·	·	·
COc1ccc(CCC(=O)N2CCN(S(=O)(=O)c3ccc(OC(F)(F)F)cc3)CC2)cc1	0%	-19%	16µM*	i	8%	0%
c1cnc(N2CCN(c3ncc4c(n3)CCNC4)CC2)nc1	0%	16%	i	i	·	·
COc1cc2c(cc1OC)C(C)N(CCN1C(=O)c3ccccc3C1=O)CC2 (configuration not stated)	-5%	-6%	i	i	0%	-1%
